{
  "source": "PubChem BioAssay AID651718",
  "about": "(The Scripps Research Institute Molecular Screening Center, 2012)",
  "note": "Screen size: about 360,000 compounds; about 2,700 (0.75%) were called active. The sample holds actives, similar compounds and a random draw of the others, so the mix is not that of the screen. Rule as the data show it: active = inhibition above about 4.5%; inactive = the rest.",
  "data": [
    {"test_system": "Methionine sulfoxide reductase A (Bos taurus)", "experiment": "inhibition of methionine sulfoxide reductase A – biochemical, absorbance, bovine, HTS, primary screen (AID 651718);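 also: 0% = vehicle wells with enzyme and 100% = reference inhibitor wells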", "details": "purified bovine MsrA, absorbance read-out; at 15.5 µM; stronger effect = higher value", "values": [
      {"smiles": "CCOc1ccc(-c2cc(C)[n+](CCN(CC)CC)c(-c3ccc(OCC)cc3)c2)cc1", "inhibition": "5.24% (active)"},
      {"smiles": "COc1cc(OC)cc(C(=O)NCCN2CCC3(CC2)C(=O)NCN3c2ccccc2)c1", "inhibition": "0% (inactive)"},
      {"smiles": "Cc1cc(N2CCNC[C@@H]2C)ccc1N1CC[C@H](O)C1", "inhibition": "0% (inactive)"},
      {"smiles": "Brc1ccc2c(c1)CNCc1cnnn1-2", "inhibition": "-0.08% (inactive)"},
      {"smiles": "O=S(=O)(c1ccccc1)N1CCC2CCNC2C1", "note": "(stereo not given)", "inhibition": "-0.74% (inactive)"},
      {"smiles": "Cc1ccc(CN2CCCC(C(=O)c3ccc4c(c3)OCO4)C2)cc1C", "note": "(stereo not given)", "inhibition": "0.84% (inactive)"},
      {"smiles": "COC1C(O)C(C)OC(OC2CCC3(C=O)C(CCC4C3CCC3(C)C(C5=CC(=O)OC5)CCC43O)C2)C1O", "note": "(stereo not given)", "inhibition": "0.09% (inactive)"},
      {"smiles": "COc1ccc2c(c1)[C@@]13CCCCC1[C@@H](C2)NCC3", "note": "(stereo not given in full)", "inhibition": "0.27% (inactive)"},
      {"smiles": "Clc1ccc([C@@H]2CC3CCC2N3)cn1", "note": "(stereo not given in full)", "inhibition": "-0.82% (inactive)"},
      {"smiles": "COc1cccc(CN2CCCC(C(=O)c3ccccc3SC)C2)c1O", "note": "(stereo not given)", "inhibition": "1.68% (inactive)"},
      {"smiles": "COc1ccc(C(=O)C2CCCN(Cc3ccc(C)s3)C2)cc1OC", "note": "(stereo not given)", "inhibition": "4.73% (active)"},
      {"smiles": "CCN(CC)C(=O)[C@@H]1C=C2c3cccc4[nH]c(Br)c(c34)C[C@H]2N(C)C1", "inhibition": "0% (inactive)"},
      {"smiles": "CCCCC(=O)N/N=C/c1c(O)n(CC)c(=S)n(CC)c1=O", "inhibition": "5.43% (active)"},
      {"smiles": "CS(=O)(=O)N1CCC2CCNC2C1", "note": "(stereo not given)", "inhibition": "0.9% (inactive)"},
      {"smiles": "CCC(C)NC1(c2ccccc2)CCCCC1", "note": "(stereo not given)", "inhibition": "-0.91% (inactive)"}
    ]}
  ]
}
